PubChem BioAssay (Tox21)
Inconclusive results are not listed. Activity calls are given as the source filed them. Unless noted, calls follow the shape of the dose curve; as a rule, active = well fitted curve in the direction sought with a large enough effect in the repeat runs; inconclusive = weak or mixed curves; inactive = no such curve, though single readings can be large; an effect the other way counts as inactive or inconclusive.

Columns and labels:
[1] = qHTS assay to identify small molecule agonists of the estrogen receptor alpha (ER-alpha) signaling pathway in the presence of an antagonist - cell viability counter screen (AID 1259386);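 also: cells exposed to compounds for 22 h at 37 °C before the viability read; nearly all actives have a fitted effect of over 30% in size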; also: potency is read from the fitted curve at half-maximal effect
Procedure, shortened: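 VM7Luc4E2 cells (endogenous full-length ER-alpha, 4×ERE-luciferase) were held 5 days in phenol red-free medium with 10% charcoal-stripped FBS, plated, then given 10.0nM ICI-182,780 and compounds at 15 concentrations for 22hr at 37C; viability read by CellTiter-Fluor fluorescence.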

[2] = biological target: Progesterone receptor (Homo sapiens) (UniProt P06401); assay: qHTS assay to identify small molecule agonists of the progesterone receptor (PR) signaling pathway (AID 1346784; calls by dose curve; also: nearly all actives have a fitted effect of over 30% in size; also: potency is read from the fitted curve at half-maximal effect)
Procedure, shortened: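 Cells (PR-UAS-bla HEK 293T, GripTite) were plated in assay medium containing 2% charcoal-stripped FBS and incubated 6 hr. Test compounds in DMSO were added for 16 hr at 37C. FRET substrate was then loaded for 2 hr at room temperature before fluorescence reading.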

[3] = qHTS assay to identify small molecule antagonists of the progesterone receptor (PR) signaling pathway - cell viability counter screen (AID 1346798); also: nearly all actives have a fitted effect of over 50% in size; also: potency is read from the fitted curve at half-maximal effect
Procedure, shortened: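 Counter screen for cytotoxicity: viability of PR-UAS-bla HEK293T cells was measured with CellTiter-Glo luminescence following 16 hr compound exposure in the presence of R5020.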

[4] = qHTS assay to identify small molecule antagonists of the TGF-beta/Smad signaling pathway - cell viability counter screen (AID 1346824); also: nearly all actives have a fitted effect of over 50% in size
Procedure, shortened: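 SBE-bla HEK 293T cells were plated overnight at 37 C, then given compounds in DMSO plus TGF-beta1 (added as 0.25 ng/mL solution) for 5 hr. After the bla read, CellTiter-Glo was added to the same wells and luminescence read after 30 min at room temperature.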

[5] = qHTS assay to identify small molecule agonists of the TGF-beta/Smad signaling pathway - cell viability counter screen (AID 1346829); also: top concentration of the series differs between compounds; nearly all actives have a fitted effect of over 45% in size
Procedure, shortened: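 Cytotoxicity counter screen: CellTiter-Glo luminescence (30 min, room temperature) measured in the SBE-bla HEK 293T reporter wells after 5 hr compound treatment at 37 C and the 2 hr substrate step.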

[6] = biological target: Thyrotropin-releasing hormone receptor (Homo sapiens) (UniProt P34981); assay: qHTS assay to identify small molecule antagonists of the thyrotropin-releasing hormone receptor (TRHR) signaling pathway (AID 1346877; active = well fitted inhibition curve with a large enough effect in the repeat runs, not every such curve was filed as active; also: series mostly up to about 51 µM)
Procedure, shortened: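 TRHR-expressing HEK293 cells were seeded, cultured 18 h at 37 °C, then loaded with calcium dye for 2 h. Compounds were pre-incubated 5 min at room temperature before 1 nM TRH (final) was added, and kinetic fluorescence was recorded for 3 min.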

[7] = biological target: Thyrotropin-releasing hormone receptor (Homo sapiens) (UniProt P34981); assay: qHTS assay to identify small molecule agonists of the thyrotropin-releasing hormone receptor (TRHR) signaling pathway (AID 1346891; calls by dose curve; also: series mostly up to about 58 µM)
Procedure, shortened: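 Cells: TRHR-Hek293, seeded and incubated 18 h. Dye loading: 2 h at 37 °C. Compound added from DMSO stock by pin tool. Read-out: kinetic calcium fluorescence over 3 min.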

[8] = Human pregnane X receptor (PXR) small molecule agonists, qHTS cell viability counter screen (AID 1346977); also: nearly all actives have a fitted effect of over 50% in size
Procedure, shortened: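 Cytotoxicity counter screen run in the same wells as the PXR luciferase assay, using PXR-Luc HepG2 cells in charcoal-stripped serum medium. Viability: CellTiter-Fluor fluorescence after 24hr compound treatment.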

[9] = Caspase-3/7 induction in CHO-K1 cells by small molecules, qHTS cell viability counter screen (AID 1346979); also: nearly all actives have a fitted effect of over 35% in size
Procedure, shortened: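 Cytotoxicity counter screen run in parallel with the caspase-3/7 assay: CHO-K1 cells, 16hr compound treatment at 37C, then CellTiter-Fluor for 1hr before fluorescence reading.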

[10] = Caspase-3/7 induction in CHO-K1 cells by small molecules, qHTS assay (AID 1346980); also: nearly all actives have a fitted effect of over 15% in size
Procedure, shortened: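 Wild-type cells were seeded at 1,500 per well and settled 5 hr at 37 C, 5% CO2, then exposed to DMSO-dissolved compounds for 17 hr. Caspase-Glo 3/7 reagent was added, and luminescence was read after 30min at room temperature.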

[11] = Caspase-3/7 induction in HepG2 cells by small molecules, qHTS cell viability counter screen (AID 1346981); also: series mostly up to about 92 µM; nearly all actives have a fitted effect of over 30% in size
Procedure, shortened: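 Wild-type HepG2 cells (2,000/well) were allowed to settle for 5 hr at 37 C, 5% CO2, then dosed with compounds in DMSO by pin transfer. After 16 hr at 37 C, CellTiter-Fluor was added and fluorescence read 1 hr later.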

[12] = qHTS assay to identify small molecule agonists of the progesterone receptor (PR) signaling pathway - cell viability counter screen (AID 1346799; calls by dose curve; also: nearly all actives have a fitted effect of over 45% in size; also: potency is read from the fitted curve at half-maximal effect)
Procedure, shortened: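 Cells (PR-UAS-bla HEK293T) are plated at 3,000/well in 2% charcoal-stripped FBS medium, rested 6 hr, dosed and incubated 16 hr at 37C. CellTiter-Glo is then added and luminescence measured after 30 min at room temperature.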

[13] = qHTS assay to identify small molecule agonists of the TGF-beta/Smad signaling pathway (AID 1346859; active = well fitted activation curve with a large enough effect in the signal ratio in the repeat runs, not every such curve was filed as active; the % refers to the signal ratio; also: series mostly up to about 77 µM)
Procedure, shortened: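 Reporter line: HEK 293T with stably integrated SBE-controlled beta-lactamase. Compound exposure lasts 5 hr at 37 C and 5% CO2; substrate loading follows for 2 hr at room temperature, with emission read at 460 and 530 nm.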

[14] = Caspase-3/7 induction in HepG2 cells by small molecules, qHTS assay (AID 1346978); also: nearly all actives have a fitted effect of over 15% in size
Procedure, shortened: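 Wild-type HepG2 cells (2,000/well) were settled 5 h at 37 C, 5% CO2, then exposed to compounds in DMSO for 17 h. Caspase-3/7 activity was read by luminescence 30 min after adding Caspase-Glo 3/7 reagent at room temperature.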

[15] = biological target: Nuclear receptor subfamily 1 group I member 2 (Homo sapiens) (UniProt O75469); assay: Human pregnane X receptor (PXR) small molecule agonists, qHTS assay (AID 1346982); also: nearly all actives have a fitted effect of over 35% in size; also: potency is read from the fitted curve at half-maximal effect
Procedure, shortened: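 PXR-Luc HepG2 cells (CYP3A4 promoter-driven luciferase) were seeded in medium with 5% charcoal-stripped FBS, left 5 hr at 37 C, then exposed to compounds in DMSO for 24 hr. Luminescence was read after ONE-Glo addition.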

[16] = biological target: Progesterone receptor (Homo sapiens) (UniProt P06401); assay: qHTS assay to identify small molecule antagonists of the progesterone receptor (PR) signaling pathway (AID 1346795; active = well fitted inhibition curve with a large enough effect in the signal ratio in the repeat runs, not every such curve was filed as active; the % refers to the signal ratio; also: potency is read from the fitted curve at half-maximal effect)
Procedure, shortened: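 Antagonist mode: compounds tested against 1 nM (final) promegestone stimulation in HEK293T cells expressing PR-UAS-bla reporter, 16 hr at 37C, 5% CO2; beta-lactamase activity detected via B/G FRET substrate after 2 hr at room temperature.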

[17] = biological target: Nuclear receptor subfamily 1 group I member 2 (Rattus norvegicus) (UniProt Q9R1A7); assay: Rat pregnane X receptor (rPXR) activation by small molecules, qHTS assay (AID 1346983); settings: rPXR luciferase reporter cells, One-Glo luminescence, 24 h; active compounds read high; also: nearly all actives have a fitted effect of over 20% in size
Procedure, shortened: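 Cell-based rPXR luciferase reporter assay, 2,000 cells per well, rested 5hr at 37 C before compound addition in DMSO, then 24 hr at 37 C. One-Glo reagent was added and luminescence read after 30 min at room temperature.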

[18] = biological target: Nuclear receptor subfamily 1 group I member 2 (Homo sapiens) (UniProt O75469); assay: Human pregnane X receptor (PXR) activation by small molecules, qHTS assay (AID 1346985); also: nearly all actives have a fitted effect of over 40% in size
Procedure, shortened: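 DPX-2 cells (HepG2 co-transfected with a PXR response element and a CYP3A4-promoter luciferase construct) were seeded at 2,000 per well, rested 5 hr at 37C, then exposed to DMSO-dissolved compounds for 24 hr. Activation was read as luciferase luminescence.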
% is scaled to controls: 0 for no effect and ±100 for the full control effect.

Progesterone receptor (Homo sapiens), sequence (P06401 whole entry, looked up): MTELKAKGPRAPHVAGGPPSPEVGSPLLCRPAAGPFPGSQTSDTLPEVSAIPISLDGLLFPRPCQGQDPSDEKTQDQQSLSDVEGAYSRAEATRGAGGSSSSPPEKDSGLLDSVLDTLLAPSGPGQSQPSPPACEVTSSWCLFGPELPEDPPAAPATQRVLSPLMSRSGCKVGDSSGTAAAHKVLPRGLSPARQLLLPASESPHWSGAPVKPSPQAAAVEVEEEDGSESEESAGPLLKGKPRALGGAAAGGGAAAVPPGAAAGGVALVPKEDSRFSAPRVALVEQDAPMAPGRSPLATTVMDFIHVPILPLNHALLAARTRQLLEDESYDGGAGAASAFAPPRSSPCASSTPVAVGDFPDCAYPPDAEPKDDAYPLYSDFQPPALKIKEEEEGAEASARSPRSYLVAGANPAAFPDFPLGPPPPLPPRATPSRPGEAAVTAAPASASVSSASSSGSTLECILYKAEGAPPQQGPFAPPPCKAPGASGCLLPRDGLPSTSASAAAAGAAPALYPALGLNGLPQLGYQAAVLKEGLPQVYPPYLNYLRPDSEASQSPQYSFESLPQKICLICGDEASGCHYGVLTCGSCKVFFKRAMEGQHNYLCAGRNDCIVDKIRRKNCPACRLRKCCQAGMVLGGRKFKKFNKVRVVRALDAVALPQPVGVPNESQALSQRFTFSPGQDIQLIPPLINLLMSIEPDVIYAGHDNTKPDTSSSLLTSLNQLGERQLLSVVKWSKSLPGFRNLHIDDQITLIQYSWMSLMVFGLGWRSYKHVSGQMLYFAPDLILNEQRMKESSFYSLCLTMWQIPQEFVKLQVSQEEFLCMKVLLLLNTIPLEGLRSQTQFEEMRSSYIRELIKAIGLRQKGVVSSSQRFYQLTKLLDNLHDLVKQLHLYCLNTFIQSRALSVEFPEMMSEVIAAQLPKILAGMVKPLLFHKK
Nuclear receptor subfamily 1 group I member 2 (Homo sapiens), sequence (O75469 whole entry, looked up): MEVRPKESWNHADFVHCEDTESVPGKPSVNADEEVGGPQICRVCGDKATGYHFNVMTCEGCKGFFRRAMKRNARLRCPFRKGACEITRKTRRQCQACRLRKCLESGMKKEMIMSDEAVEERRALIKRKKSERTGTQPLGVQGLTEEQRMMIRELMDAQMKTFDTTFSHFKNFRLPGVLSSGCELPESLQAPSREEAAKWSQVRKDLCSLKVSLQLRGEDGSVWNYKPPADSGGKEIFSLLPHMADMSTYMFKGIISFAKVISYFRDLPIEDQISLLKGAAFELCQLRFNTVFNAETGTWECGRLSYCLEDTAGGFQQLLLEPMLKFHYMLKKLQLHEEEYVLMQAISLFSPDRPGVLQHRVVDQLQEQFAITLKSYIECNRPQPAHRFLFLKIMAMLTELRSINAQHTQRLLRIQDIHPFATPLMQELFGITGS
Thyrotropin-releasing hormone receptor (Homo sapiens), sequence (P34981 whole entry, looked up): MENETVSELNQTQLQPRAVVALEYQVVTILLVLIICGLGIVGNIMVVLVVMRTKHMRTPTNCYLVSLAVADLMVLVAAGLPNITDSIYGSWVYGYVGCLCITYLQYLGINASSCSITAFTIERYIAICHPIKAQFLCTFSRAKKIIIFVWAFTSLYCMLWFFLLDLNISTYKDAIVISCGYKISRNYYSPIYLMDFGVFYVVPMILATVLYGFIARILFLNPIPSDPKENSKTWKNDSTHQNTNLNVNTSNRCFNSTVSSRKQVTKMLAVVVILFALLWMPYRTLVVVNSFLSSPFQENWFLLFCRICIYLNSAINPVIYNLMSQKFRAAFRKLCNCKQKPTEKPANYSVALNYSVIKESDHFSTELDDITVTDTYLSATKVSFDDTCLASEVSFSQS
Nuclear receptor subfamily 1 group I member 2 (Rattus norvegicus), sequence (Q9R1A7 whole entry, looked up): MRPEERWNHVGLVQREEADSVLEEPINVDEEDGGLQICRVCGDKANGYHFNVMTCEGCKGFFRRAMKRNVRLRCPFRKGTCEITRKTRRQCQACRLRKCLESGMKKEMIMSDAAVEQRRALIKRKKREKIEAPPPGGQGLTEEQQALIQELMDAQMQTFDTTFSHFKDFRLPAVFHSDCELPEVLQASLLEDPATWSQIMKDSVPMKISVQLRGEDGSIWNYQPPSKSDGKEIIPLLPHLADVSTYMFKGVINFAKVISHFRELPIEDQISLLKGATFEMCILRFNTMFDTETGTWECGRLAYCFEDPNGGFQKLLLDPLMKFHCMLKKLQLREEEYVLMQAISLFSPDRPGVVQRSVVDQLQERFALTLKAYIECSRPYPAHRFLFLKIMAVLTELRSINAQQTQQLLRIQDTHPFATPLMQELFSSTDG

COc1ccc2c(c1)C(=O)N(CCc1ccc(S(=O)(=O)NC(=O)NC3CCCCC3)cc1)C(=O)C2(C)C
active: Potency [2] 5.96 µM
inactive: Potency [1] | Potency [3] | outcome [4] | outcome [5] | outcome [6] | outcome [7] | Potency [8] | Potency [9] | outcome [10] | Potency [11]

CCOCCOCCOCC
inactive: Potency [1] | Potency [3] | Potency [12] | outcome [4] | outcome [5] | outcome [13] | outcome [7] | Potency [14] | Potency [9] | outcome [10] | Potency [11] | Potency [15]

CC(=O)c1ccc2c(c1)Cc1ccccc1-2
inactive: Potency [1] | Potency [2] | Potency [3] | Potency [12] | outcome [4] | outcome [5] | outcome [13] | outcome [6] | outcome [7] | Potency [14] | outcome [10] | Potency [11]

Nc1ccc([N+](=O)[O-])c(N)c1
inactive: Potency [2] | Potency [3] | Potency [12] | outcome [5] | outcome [13] | outcome [6] | outcome [7] | Potency [14] | outcome [10]
active: Potency [1] 29.9 µM

CN1C(C)(C)CCCC1(C)C
inactive: Potency [1] | Potency [2] | Potency [12] | outcome [5] | outcome [13] | outcome [6] | outcome [7] | Potency [8] | Potency [14] | Potency [9] | outcome [10] | Potency [11] | Potency [15]

NC(CO)C(=O)NNCc1ccc(O)c(O)c1O (stereo not drawn)
inactive: Potency [16] | Potency [3] | Potency [12] | outcome [4] | outcome [5] | outcome [13] | Potency [14] | outcome [10] | Potency [11] | max activation [17] -1.3% | Potency [18]

O=C(OCC(O)CO)c1ccccc1Nc1ccnc2c(C(F)(F)F)cccc12 (stereo not drawn)
inactive: Potency [1] | outcome [4] | outcome [5] | outcome [13] | outcome [6] | outcome [7] | Potency [8] | outcome [10] | Potency [11]
active: Potency [16] 29.8 µM | Potency [15] 26.6 µM

O=C(O)C(=O)Cc1ccccc1
inactive: Potency [1] | Potency [2] | Potency [3] | Potency [12] | outcome [4] | outcome [5] | outcome [13] | outcome [6] | outcome [7] | Potency [14] | Potency [9] | outcome [10] | Potency [11]

CC(C)(C)c1n[nH]c(=S)n(N)c1=O
inactive: Potency [1] | Potency [2] | Potency [3] | Potency [12] | outcome [4] | outcome [5] | outcome [13] | outcome [6] | outcome [7] | Potency [8] | Potency [14] | Potency [9] | outcome [10] | Potency [11] | Potency [15]

C[C@@H](Oc1ccc(CNC(=O)c2cccnc2Oc2ccc3c(c2)OCO3)c(F)c1)C(=O)O
inactive: Potency [1] | Potency [2] | Potency [3] | Potency [12] | outcome [4] | outcome [13] | outcome [6] | outcome [7] | Potency [8] | Potency [14] | Potency [9] | outcome [10] | Potency [11] | Potency [15]

CC(=O)Nc1ccc(S(=O)(=O)Cl)cc1
inactive: Potency [1] | Potency [2] | Potency [12] | outcome [5] | outcome [13] | outcome [6] | outcome [7] | Potency [8] | Potency [14] | Potency [9] | outcome [10] | Potency [11] | Potency [15]

C=C(C)C(=O)OCc1ccccc1
active: Potency [3] 30.6 µM | Potency [12] 48.6 µM
inactive: Potency [1] | Potency [2] | outcome [4] | outcome [5] | outcome [13] | Potency [8] | Potency [14] | Potency [9] | outcome [10] | Potency [11]

C=C(C)C(=O)OCCN(CC)CC
inactive: Potency [1] | Potency [2] | Potency [3] | Potency [12] | outcome [4] | outcome [5] | outcome [13] | outcome [6] | outcome [7] | Potency [14] | Potency [9] | outcome [10] | Potency [11] | Potency [15]

OCCC(F)(F)C(F)(F)C(F)(F)C(F)(F)C(F)(F)C(F)(F)C(F)(F)C(F)(F)F
inactive: Potency [1] | Potency [2] | Potency [3] | Potency [12] | outcome [4] | outcome [5] | outcome [13] | outcome [6] | outcome [7] | Potency [8] | Potency [14] | Potency [9] | outcome [10] | Potency [11] | Potency [15]

CC1=CCC(C(C)C)=CC1
inactive: Potency [1] | Potency [2] | Potency [3] | Potency [12] | outcome [4] | outcome [5] | outcome [13] | Potency [8] | Potency [14] | Potency [9] | outcome [10] | Potency [11] | Potency [15]

Brc1ccc(-c2ccccc2)cc1
inactive: Potency [1] | Potency [2] | Potency [3] | Potency [12] | outcome [4] | outcome [5] | outcome [13] | Potency [9] | Potency [11] | Potency [15]

CCCCOC(=O)c1ccccc1
inactive: Potency [1] | Potency [2] | Potency [3] | Potency [12] | outcome [4] | outcome [5] | outcome [13] | outcome [6] | outcome [7] | Potency [8] | Potency [14] | Potency [9] | Potency [11] | Potency [15]
